# From PubChem BioAssay
# VACV Venus inh: vaccinia inhibition (Venus reporter). Vaccinia virus Venus reporter expression, fluorescence. Potency, µM (highest dose often 36.5 µM), for inactives: top-dose activity change, negative = inhibition, most hits filed as inhibitors. 330,000 compounds, 0.46% hits. AID 720580; calls by dose curve; tested in A549 cells; also: % is scaled to controls: 0 for no effect and ±100 for the full control effect; nearly all actives have a fitted effect of over 30% in size
# Vaccinia mCherry: inhibitors of vaccinia virus infection (mCherry reporter signal); Potency, µM (series often up to 36.5 µM), for the others: at the top dose activity change, negative = inhibition, most hits filed as inhibitors; AID 720579; 310,000 compounds, 0.63% hits; Vaccinia virus mCherry reporter infection, fluorescence; calls by dose curve; tested in A549 cells; also: % is scaled to controls: 0 for no effect and ±100 for the full control effect; nearly all actives have a fitted effect of over 35% in size
# Pf growth 48h: P. falciparum growth inhibition at 48 hours (one generation) | P. falciparum luciferase growth in erythrocytes, 48 h | Potency, µM (titrated, usually from 28.7 µM), for the others: at the highest dose activity change, negative = inhibition, usual class: inhibitors | 310,000 compounds, 5.9% hits | AID 504832; also: % is scaled to controls: 0 for no effect and ±100 for the full control effect
#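 Cell-based growth assay: transgenic P. falciparum expressing firefly luciferase, cultured in red cells within RPMI 1640 containing 0.5% w/v Albumax, 24 mM bicarbonate and gentamycin. A drop in luciferase activity indicates inhibition.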
# HCV inhibitor: HCV inhibition; Huh7.5.1 HCVcc-Cre infection, luciferase reporter, 44 h; Potency, µM (highest dose often 41.8 µM), inactives show at the top dose activity change, negative = inhibition, actives largely listed as inhibitors; 340,000 compounds, 3.4% hits; AID 651820; also: % is scaled to controls: 0 for no effect and ±100 for the full control effect
#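 Reporter virus HCVcc-Cre (~0.5 moi) infects cells exposed to compound; seeding density 1,000 cells/well with 4 h settling beforehand. Luminescence, 15 sec read, taken 44 h post-infection following a 15 min RT substrate incubation.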
# Pf growth 96h: P. falciparum growth inhibition at 96 hours; P. falciparum luciferase reporter growth, 96 h; Potency, µM (titrated, usually from 28.7 µM), without a hit: top-dose activity change, negative = inhibition, actives largely listed as inhibitors; 320,000 compounds, 6.9% hits; also: % is scaled to controls: 0 for no effect and ±100 for the full control effect
#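 Delayed-death screen, second-generation endpoint: infected erythrocytes, 2% hematocrit, 0.05% parasitemia final; 96 hours at 37 C, 5% CO2; luciferase detection reagent; luminescence decrease equals reduced growth.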
# NS1 inh: blocks influenza NS1 protein function | Potency, µM (highest dose often 46.1 µM), without a hit: at the top dose activity, positive = more growth | AID 2326 | 270,000 compounds, 0.4% hits; calls by dose curve; also: actives are rising curves; nearly all actives have a fitted effect of over 50% in size
#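 Read-out: OD600 growth recovery of NS1-expressing budding yeast. Cells grown overnight at 30C in -URA glucose medium, washed, resuspended and diluted 1:100 in 2% galactose assay medium, pH 6.0. Same strain lacking NS1 served as positive control.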
# The depositor's hits bear a star; i = inactive; ? = inconclusive; / = no result shown. Shown are actives, neighbours in structure and some others; about 11% of the full set was active somewhere. Unless noted, calls follow the shape of the dose curve; as a rule, active = well fitted inhibition curve with a large enough effect; inconclusive = small, poorly fitted or top-dose-only effect, or another doubt; inactive = no such curve, though single readings can be large or run the other way. Potency is read from the fitted curve at half-maximal effect.
SMILES,VACV Venus inh,Vaccinia mCherry,Pf growth 48h,HCV inhibitor,Pf growth 96h,NS1 inh
CC1CCN(C(=S)NC(=O)c2ccccc2)CC1,-13.1%,/,/,22.6%,-5.0%,0.2%
CCc1ccccc1N1C(=O)C(Cl)=C(N2CCOCC2)C1=O,/,/,0.6%,-9.2%,1.47µM*,0.9%
CCC[C@@H](CN[C@@H](CNC)[C@H](C)CC)NCC1CCC(C(C)(C)C)CC1 (some centres not stated),12.6µM*,?,?,7.94µM*,3.29µM*,-3.9%
COc1ccc(CCNC(=O)C(=O)NCC2OCCCN2S(=O)(=O)c2cc(C)ccc2C)cc1 (configuration not stated),-18.3%,-24.7%,?,?,13.1µM*,7.2%
CCSc1nc2ccc(OC)cc2cc1C#N,-3.3%,-13.8%,45.1%,10µM*,-0.4%,3.4%
COc1cc(OC)cc(C(=O)NCc2ccc3[nH]c(C)cc3c2)c1,/,/,9.28µM*,-7.3%,18.5µM*,/
CCCCCc1n[nH]c2c1CCCC2,/,/,-14.5%,15.8%,4.3%,-1.9%
CCN1C/C(=C/c2ccc(N3CCOCC3)cc2)C(=O)/C(=C/c2ccc(N3CCOCC3)cc2)C1,55.5%,11.2µM*,7.38µM*,?,4.15µM*,4.3%
C=CCn1c(SCc2nc3cc(C(F)(F)F)ccc3c(=O)[nH]2)nc2sc(CC)cc2c1=O,-3.3%,-14.2%,-5.5%,12.2%,-2.2%,6.9%
COc1ccc(Cc2nnc(NC(=O)c3ccccc3C)s2)cc1,/,/,33.9%,-2.1%,2.08µM*,-7.1%
COc1ccc(C2CC(=O)Oc3c(C(CCN4CCCC(C)C4)c4ccc(N(C)C)cc4)c(OC)cc(OC)c32)cc1 (configuration not stated),-10.7%,?,?,-3.1%,?,-33.6%
CCOc1ccc(-n2c(SCc3cc(=O)oc4cc(C)c(C(C)C)cc34)nnc2-c2cccnc2)cc1,-5.9%,-16.0%,?,?,?,0.1%
CCCC12CN3CCN(CC(C3)/C1=N\NC(=O)c1ccccc1Cl)C2,-7.8%,-0.5%,23.1%,-6.6%,0.0%,/
COc1cc(NC(=O)C2CCCN2C(=O)OCc2ccccc2)cc(OC)c1 (configuration not stated),-15.5%,/,7.38µM*,?,0.2%,-10.9%
Cc1ccc2cc(C#N)c(N3CCCN(C(=O)C4CCCO4)CC3)nc2c1 (configuration not stated),/,/,2.94µM*,1.4%,?,-8.0%
Cc1nn(CCCC(=O)NCc2ccccc2)c(=O)c2nccn12,4.3%,2.1%,8.6%,8.3%,1.04µM*,9.6%
COc1ccc(/C=C/C(=O)OCCC(C)C)cc1,/,/,23.9%,/,13.5µM*,/
CC(NC(=O)Cc1cccs1)C(c1cccs1)N1CCOCC1 (configuration not stated),-10.9%,-11.6%,13.1µM*,9.4%,/,4.1%
COc1ccccc1N=C1NC(=O)/C(=C/c2ccc(N(C)C)cc2)S1,/,/,0.0928µM*,?,?,-8.2%
COC(=O)C1=CNC=C(C(=O)OC)C1c1cccc(OC)c1,-0.2%,i,?,9.9%,29.5%,9.0%
O=C(CSc1nnc(-c2cccnc2)o1)Oc1ccccc1,/,/,5.3%,2.9%,4.4%,-86.5%
CCC(=O)N(CCCN(C)C)c1nc(-c2cc(OC)ccc2OC)cs1,/,/,-6.1%,5.62µM*,?,-8.1%
CN1CCN(c2nc3c(c(=O)[nH]c(=O)n3C)n2CCCSc2ncccn2)CC1,/,/,0.1%,9.9%,13.1µM*,-3.0%
COc1ccc(/C=N/NC(=O)c2[nH]c(C)c(C(=O)N/N=C/c3ccc(OC)cc3)c2C)cc1,-11.9%,i,49.1%,?,26.6%,16.4%
N#Cc1c2n(c(=S)n(-c3ccccc3[N+](=O)[O-])c1=O)CCCCC2,-2.0%,4.5%,-11.4%,11.5%,?,/
SMILES,VACV Venus inh,Vaccinia mCherry,Pf growth 48h,HCV inhibitor,Pf growth 96h,NS1 inh
COc1cc(Nc2ccccc2Cl)c([N+](=O)[O-])nc1[N+](=O)[O-],-9.0%,-10.3%,/,?,14.7µM*,5.9%
COc1ccc(N(C)S(=O)(=O)c2c(C)[nH]c(=O)[nH]c2=O)c(OC)c1,/,/,0.0%,11.9%,6.57µM*,0.2%
CCc1nc2ccc(C(=O)N3CCN(c4ccc([N+](=O)[O-])cc4)CC3)cc2nc1CC,/,/,?,12.6µM*,?,2.1%
O=C(Nc1ccc2oc(-c3cccnc3)nc2c1)c1ccc([N+](=O)[O-])o1,-6.0%,-12.0%,?,2.51µM*,?,-2.8%
CCN(CC)S(=O)(=O)c1cc(C(=O)Oc2cccc(-c3cnc4ccccc4n3)c2)ccc1Br,-8.1%,/,272.8%,1.6%,/,22.4%
CCOC(=O)[C@H]1[C@H]2COc3ccc(OC)cc3[C@@H]2N2C(=O)CN(Cc3ccc(C)cc3)C(=O)[C@@]12C,-12.6%,-8.7%,10.4µM*,11.8%,3.7µM*,/
O=C(CN1CCN(C(=O)c2ccco2)CC1)Nc1ccc2c(c1)OCCO2,-4.2%,-14.3%,62.2%,-19.5%,28.0%,-2.2%
CN1CCN(c2ccc(NC(=O)c3ccc(Br)o3)cc2)CC1,/,/,139.4%,12.9%,?,9.5%
CCCCCCn1c(SCC(=O)OC)nc2c1c(=O)[nH]c(=O)n2C,0.7%,i,8.1%,5.01µM*,2.1%,5.2%
FC(F)(F)c1cccc(-c2noc(CN3CCOCC3)n2)c1,-16.4%,i,11.6%,-1.5%,33.9%,-2.6%
CCSc1nc2sc3c(c2c(=O)n1-c1ccccc1)CCN(C(C)C)C3,/,/,1.47µM*,?,0.828µM*,0.1%
C/C(Cl)=C/Cn1c(SCc2ccc(Cl)cc2)nc2c1c(=O)[nH]c(=O)n2C,-13.3%,/,?,11.8%,/,3.7%
CCOC(=O)C1CCN(C2CCN(Cc3nc(-c4ccccc4)no3)CC2)CC1,-13.6%,-9.6%,10.2%,?,1.47µM*,-2.8%
Cc1nn(C2CCS(=O)(=O)C2)c(Cl)c1/C=C/C(=O)OCC(=O)c1cc(C)n(-c2ccc(F)cc2)c1C (configuration not stated),-29.4%,?,14.7µM*,3.98µM*,?,?
COc1ccccc1N1CCN(C(c2ccccc2Cl)c2nnnn2C(C)(C)C)CC1 (configuration not stated),?,/,?,-27.1%,?,-31.6%
CC(=O)Oc1ccc(C(=O)Nc2cccc(C(=O)NC(C)(C)C)c2)cc1,-1.0%,-2.9%,-4.2%,12.6µM*,5.22µM*,/
N#C/C(C(=O)N1CCCC1)=C1/N=C(N)c2ccccc21,1.6%,i,-0.6%,17.6%,24.1%,20.9%
O=C(C1=C[C@H](c2ccc3c(c2)OCO3)C[C@H](OCc2ccc(CO)cc2)O1)N1CCOCC1,-9.1%,i,10.7%,12.7%,46.9%,-0.5%
O=C(NNC(=S)Nc1ccccc1Cl)c1ccccc1,-18.8%,i,262.2%,17.2%,-31.0%,-4.9%
Cc1ccc(N=Nc2c(C)[nH]n(C(N)=S)c2=O)cc1C,-4.9%,-21.8%,?,30.8%,-23.5%,-38.0%
NNC(=O)c1cc2cc3ccccc3nc2s1,/,/,?,25.3%,13.1µM*,/
